High-throughput results (PubChem BioAssay)
Shown is part of a subset that was picked to be rich in hits.
A1 inhib – inhibitors of A1; caspase activation, % (concentration not given with the values); 0.51% of 21,000 active; MEF A1-2A-BIM cells, caspase-Glo luminescence, 3 h; percent of clofoctol signal, DMSO as zero;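 active = most replicate scores above 10, or exactly half above 10 with mean activity above 10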;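 also: effector caspase 3 and 7 activity cleaving a DEVD luciferin substrate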
Active calls of the source: *.

What do the screens show for `O=C(Cc1ccc(O)cc1)OC1[C@@H](O)[C@@H](O)C(OC(=O)Cc2ccc(O)cc2)[C@H](O)[C@@H]1O` (stereo partly drawn)?
A1 inhib: 0

What do the screens show for `COc1cccc2sc(=NC(=O)Cc3cccc4ccccc34)n(C)c12`?
A1 inhib: 10*

Results for COC(=O)c1cc(NC(=O)c2cccc(Cl)c2)cc(C(=O)OC)c1 ?
A1 inhib: 0

How did Cc1ccc(SC(=O)c2c(C)noc2-c2cc(C)on2)cc1 do in these assays?
A1 inhib: 9.8*

What do the screens show for `O=C(NCc1cccnc1)/C(=C\c1cccc(Oc2ccccc2)c1)S(=O)(=O)c1ccccc1`?
A1 inhib: 47*

What do the screens show for `CC(C)Cc1ccc(C(C)C(=O)N2CCN(c3ccc(C(F)(F)F)cn3)CC2)cc1` (stereo not drawn)?
A1 inhib: 1

What do the screens show for `Cc1ccc(SCC(=O)Nc2cc(C)on2)cc1`?
A1 inhib: -1

Results for CC(NC(=O)CC(c1ccccc1)c1ccccc1)c1ccccc1 (stereo not drawn) ?
A1 inhib: 1

How did Cc1cccc(NC(=O)c2cccc(Cn3nc(C)c(Cl)c3C)c2)c1C do in these assays?
A1 inhib: -1

How did CNc1[nH]cnc(=S)c1N do in these assays?
A1 inhib: 0

Results for Cc1c(C(=O)NCCCN2CCOCC2)oc2ccc3c(c12)C(=O)CC(C)(c1ccc(Cl)cc1)O3 (stereo not drawn) ?
A1 inhib: -1

What do the screens show for `O=C(Cn1c(=O)oc2cc(S(=O)(=O)NCc3ccccc3)ccc21)Nc1ccc(F)cc1`?
A1 inhib: 0

Results for Cc1cc(-c2c(C(=O)Sc3ccccc3)c(C)nn2-c2ccccc2)no1 ?
A1 inhib: 0

What do the screens show for `CCCn1nc(NC(=O)c2cccc(Cl)c2)c2cc3cc(C)ccc3nc21`?
A1 inhib: 12*

How did O=C(O)CSC12CC3CC(CC(C3)C1)C2 do in these assays?
A1 inhib: 1

Results for Cc1ccc(NC(=O)c2ccc3c(c2)CCO3)cc1 ?
A1 inhib: -4

What do the screens show for `C=C(C)CC1(NC(C)c2ccccc2)CCCCC1` (stereo not drawn)?
A1 inhib: 9.8*

How did CCC(C(=O)NCc1cccc(OC)c1OC)n1sc2ccccc2c1=O (stereo not drawn) do in these assays?
A1 inhib: 0

Results for COc1ccccc1C1CCN(Cc2cccc3ccccc23)CC1 ?
A1 inhib: 2

Results for CC(=O)NC(C)c1ccccc1 (stereo not drawn) ?
A1 inhib: 0

How did N#CSCC(=O)C12CC3CC(CC(C3)C1)C2 do in these assays?
A1 inhib: 36*

What do the screens show for `O=C1N(Cc2cc(=O)n3ccccc3n2)c2ccccc2S(=O)(=O)N1c1ccc(Cl)cc1`?
A1 inhib: 0

Results for O=C(CSc1ccc(F)cc1Cl)C12CC3CC(CC(C3)C1)C2 ?
A1 inhib: 0

How did O=C(NCc1cccnc1)C1=CCN(S(=O)(=O)c2ccccc2)CC1 do in these assays?
A1 inhib: 0

What do the screens show for `CC(C)COc1ccc(/C(=N\O)c2ccccc2)cc1`?
A1 inhib: 0

What do the screens show for `O=C(NCc1cccnc1)/C(=C\c1ccc(Br)cc1)S(=O)(=O)c1ccccc1`?
A1 inhib: 1

How did Cc1ccc(NS(=O)(=O)CC23CCC(CC2=O)C3(C)C)cc1 (stereo not drawn) do in these assays?
A1 inhib: 0

How did COC(=O)c1ccccc1N=CCC(=O)c1ccc(Br)cc1 do in these assays?
A1 inhib: -6

Results for O=C(NCc1ccc(Cl)cc1)c1sc2ccccc2c1Cl ?
A1 inhib: 0

What do the screens show for `COc1ccc(C2=Nc3ccccc3SC(c3ccccc3)C2)cc1` (stereo not drawn)?
A1 inhib: -1

How did Cc1c(O)c(C(=O)c2nn[nH]n2)c(=O)n(-c2ccccc2)c1-c1ccccc1 do in these assays?
A1 inhib: -1

What do the screens show for `O=C1CSc2ccc(C(=O)N3CCN(c4cccc(C(F)(F)F)c4)CC3)cc2N1`?
A1 inhib: 0

What do the screens show for `O=C(CSc1nc2ccccc2c(=O)n1-c1ccc(Cl)c(Cl)c1)N1CCOCC1`?
A1 inhib: 0
